DAX1 inh-1 = DAX1 (NR0B1) inhibitors, primary screen, cell-based, HEK293, Gal4-DAX1, luciferase luminescence; AID 504766, 2011; HEK293 Gal4-DAX1 luciferase reporter; Nuclear receptor subfamily 0 group B member 1 (Homo sapiens), P51843; inhibition, % at 6.75 µM; hit rate 0.99% among 340,000;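 active means inhibition above the mean over all tested compounds plus 3 SD, cut at about 4.2% in these data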;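 further: inhibition shows as a rise in luminescence from relieved DAX1 repression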
Target sequence (P51843 207-470 limits assumed): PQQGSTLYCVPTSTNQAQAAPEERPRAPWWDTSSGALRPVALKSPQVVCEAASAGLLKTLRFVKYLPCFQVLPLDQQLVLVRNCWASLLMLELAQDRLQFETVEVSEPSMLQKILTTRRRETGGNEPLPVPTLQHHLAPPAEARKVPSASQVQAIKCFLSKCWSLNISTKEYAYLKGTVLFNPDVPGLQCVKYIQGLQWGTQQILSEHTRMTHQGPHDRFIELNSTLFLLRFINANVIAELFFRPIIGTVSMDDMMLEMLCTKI
DAX1 inh-2 = DAX1 (NR0B1) inhibitors on StAR promoter, primary screen, cell-based, luminescence, SF-1 (NR5A1), full-length DAX-1; hit rate 1.1% among 370,000; AID 652010, 2013; HEK293T StAR-luciferase reporter, SF-1/DAX-1 repression relief; inhibition, % at 6.8 µM;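 active means inhibition above the mean over all tested compounds plus 3 SD, cut at about 3.6% in these data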;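 further: higher inhibition means more luminescence from relief of DAX-1 repression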
SMARCA2 act = SMARCA2 (BRM) function activators, primary screen, cell-based, luminescence, high throughput; MG213 cells, MMTV-luciferase reporter, dexamethasone, overnight; activation, % at 9.1 µM; hit rate 1% among 370,000; in the data active means activation above about 7.8%
hgDAF-12 ag = H. glycines DAF-12 receptor agonists, primary screen, cell-based, luminescence, HEK293, GAL4 fusion, UAS-luciferase; activation, % at 6.8 µM; HEK293 GAL4-hgDAF12 UAS-luciferase reporter, agonist luminescence; normalized to butyrate control; hit rate 1.8% among 370,000; Nuclear hormone receptor DAF-12 (Heterodera glycines), GAL4 fusion;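 active means activation above a cutoff set at the mean of all screened compounds plus 3 SD, cut at about 10% in these data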
ssDAF-12 act = S. stercoralis DAF-12 nuclear receptor activators, primary screen, cell-based, luminescence, HEK293, GRIP1 co-expression, lit1-tk-luc; Nuclear hormone receptor DAF-12 (Strongyloides stercoralis); HEK293 ssDAF-12/GRIP1 lit1-tk-luc reporter; % of 3 µM dafachronic acid response; activation, % at 6.8 µM; hit rate 1% among 370,000;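 active means activation above the mean over all tested compounds plus 3 SD, cut at about 0.9% in these data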
hcDAF12 agonist = H. contortus DAF-12 nuclear receptor activators, primary screen, cell-based, luminescence, HEK293, lit1-tk-luc reporter | HEK293 hcDAF-12 lit1-tk-luc reporter; 0% DMSO, 100% Δ7-dafachronic acid | activation, % at 6.8 µM | AID 652067, 2013 | hit rate 1.4% among 370,000;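 active means activation above the mean of all tested compounds plus 3 SD, cut at about 5.5% in these data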
Numbers stand for hits. Rows were chosen to be rich in hits. Some 4.8% of all compounds tested hit in one or more screens of this group.

For COc1ccc2ccccc2c1/C=N/Nc1cccc(C(=O)O)c1 the results were DAX1 inh-1 inactive, DAX1 inh-2 inactive, SMARCA2 act inactive, hgDAF-12 ag inactive, ssDAF-12 act inactive and hcDAF12 agonist inactive.
Screening Cc1nc2c(ccc3nc(NC(=O)C(c4ccccc4)c4ccccc4)sc32)s1 returned DAX1 inh-1 inactive, DAX1 inh-2 inactive, SMARCA2 act inactive, hgDAF-12 ag inactive, ssDAF-12 act 2.5 and hcDAF12 agonist inactive.
Screening C/C(CC(=O)NCc1ccc(F)cc1)=N\NC(N)=S returned DAX1 inh-1 4.8, DAX1 inh-2 inactive, SMARCA2 act inactive, hgDAF-12 ag inactive, ssDAF-12 act inactive and hcDAF12 agonist inactive.
Screening CC(C)C(=O)N1CC[C@H]2[C@H](CCCN2Cc2ccccc2)C1 returned DAX1 inh-2 inactive, SMARCA2 act inactive, hgDAF-12 ag inactive, ssDAF-12 act inactive and hcDAF12 agonist inactive.
`COc1ccc(C2N(c3ccc(F)cc3)C(=O)C3CCCN32)cc1` (stereo not given) gave DAX1 inh-1 5.2, DAX1 inh-2 inactive, SMARCA2 act inactive, hgDAF-12 ag inactive, ssDAF-12 act inactive and hcDAF12 agonist inactive.
For CCCCNC(=O)C[C@H]1C[C@@]2(C(=O)OC)C(=C[C@H](C(C)C)O[C@@H]2C2CC2)N(CCc2ccc(OC)c(OC)c2)C1=O the results were DAX1 inh-2 inactive, SMARCA2 act inactive, hgDAF-12 ag inactive, ssDAF-12 act inactive and hcDAF12 agonist inactive.
`Cc1cc(N2CCC[C@@H]2C)nc2ccccc12` gave hgDAF-12 ag inactive, ssDAF-12 act inactive and hcDAF12 agonist inactive.
`C=C(C)CSc1nc2nc(C)c(Br)cc2[nH]1` gave DAX1 inh-1 6.0, DAX1 inh-2 inactive, SMARCA2 act inactive, hgDAF-12 ag inactive, ssDAF-12 act inactive and hcDAF12 agonist inactive.
For O=C(/C=C/c1ccc(OC2CSC2)cc1)c1ccc(Cl)cc1 the results were DAX1 inh-1 inactive, DAX1 inh-2 inactive, SMARCA2 act inactive, hgDAF-12 ag inactive, ssDAF-12 act inactive and hcDAF12 agonist 5.6.
COc1ccc(NC(=O)c2ccc3ncsc3c2)cc1 was read as DAX1 inh-1 inactive, DAX1 inh-2 inactive, SMARCA2 act inactive, hgDAF-12 ag inactive, ssDAF-12 act 1.3 and hcDAF12 agonist inactive.
For CN1N=C(c2ccc(Cl)cc2)CC(c2ccc(Cl)cc2)C1=O (stereo not given) the results were DAX1 inh-1 inactive, DAX1 inh-2 inactive, SMARCA2 act inactive, hgDAF-12 ag inactive, ssDAF-12 act inactive and hcDAF12 agonist inactive.
For N/C(=N\OC(=O)c1cc(Br)ccc1Cl)c1cccnc1 the results were DAX1 inh-1 inactive, DAX1 inh-2 inactive, SMARCA2 act inactive, hgDAF-12 ag inactive, ssDAF-12 act inactive and hcDAF12 agonist inactive.
Screening COc1ccc(Nc2oc(-c3ccccc3)nc2C#N)cc1 returned DAX1 inh-1 inactive, DAX1 inh-2 inactive, SMARCA2 act inactive, hgDAF-12 ag 10, ssDAF-12 act inactive and hcDAF12 agonist inactive.
COc1ccc(C(C(=O)NCc2ccccc2)N(Cc2cccnc2)C(=O)c2snc(C(N)=O)c2N)cc1OC (stereo not given) was read as DAX1 inh-1 4.3, DAX1 inh-2 inactive, SMARCA2 act inactive, hgDAF-12 ag inactive, ssDAF-12 act inactive and hcDAF12 agonist inactive.
Cc1ccc(C(=O)N/N=C/c2cccnc2)cc1Cl was read as DAX1 inh-1 inactive, DAX1 inh-2 inactive, SMARCA2 act inactive, hgDAF-12 ag inactive, ssDAF-12 act 1.7 and hcDAF12 agonist inactive.
Screening Cc1cc(C(=O)CSc2nc3ccccc3[nH]2)c(C)n1C returned DAX1 inh-1 inactive, DAX1 inh-2 3.7, SMARCA2 act inactive, hgDAF-12 ag 10.9, ssDAF-12 act 1.1 and hcDAF12 agonist inactive.
`CCN(CC)CCCNC(=O)c1cn(C(C)c2ccccc2)nn1` (stereo not given) gave DAX1 inh-2 inactive, SMARCA2 act inactive, hgDAF-12 ag inactive, ssDAF-12 act inactive and hcDAF12 agonist inactive.
O=C(O)Cn1c(=O)c(-c2ccccc2)nc2ccccc21 was read as DAX1 inh-1 inactive, DAX1 inh-2 inactive, SMARCA2 act inactive, hgDAF-12 ag inactive, ssDAF-12 act inactive and hcDAF12 agonist inactive.
Screening O=C(Nc1ccc(F)cc1)c1cccc2c1C(=O)N(CC1CCCO1)C2 (stereo not given) returned DAX1 inh-1 4.2, DAX1 inh-2 inactive, SMARCA2 act inactive, hgDAF-12 ag inactive, ssDAF-12 act inactive and hcDAF12 agonist inactive.
For CC1(C)CC(=O)C=C(C#CC2CC2)C1 the results were DAX1 inh-2 inactive, SMARCA2 act inactive, hgDAF-12 ag inactive, ssDAF-12 act inactive and hcDAF12 agonist inactive.
O=C(NC(=S)Nc1ccc(N2CCCCC2)cc1)c1ccco1 was read as DAX1 inh-1 inactive, DAX1 inh-2 inactive, SMARCA2 act inactive, hgDAF-12 ag 13, ssDAF-12 act inactive and hcDAF12 agonist inactive.
For CC(C)(O)c1[nH]c2cc(F)ccc2c1C(C)(C)O the results were DAX1 inh-1 inactive, DAX1 inh-2 inactive, SMARCA2 act inactive, hgDAF-12 ag inactive, ssDAF-12 act inactive and hcDAF12 agonist 5.7.
Screening CC(=O)NC1CCCCN(Cc2ccc(Cl)cc2)C1=O (stereo not given) returned DAX1 inh-2 inactive, SMARCA2 act inactive, hgDAF-12 ag inactive, ssDAF-12 act inactive and hcDAF12 agonist inactive.
CCOc1cccc(-c2cc(C(=O)NN)[nH]n2)c1 was read as DAX1 inh-1 inactive, DAX1 inh-2 inactive, SMARCA2 act inactive, hgDAF-12 ag 11, ssDAF-12 act inactive and hcDAF12 agonist inactive.
For Cc1onc(NC(=O)NC(=O)c2ccccc2F)c1Br the results were DAX1 inh-1 inactive, DAX1 inh-2 inactive, SMARCA2 act inactive, hgDAF-12 ag inactive, ssDAF-12 act inactive and hcDAF12 agonist inactive.
Screening CS(=O)(=O)OC12CCCN(C1)/C(=C/c1ccc(Cl)cc1)C2 (stereo not given) returned DAX1 inh-2 inactive, SMARCA2 act inactive, hgDAF-12 ag inactive, ssDAF-12 act inactive and hcDAF12 agonist inactive.
Screening CCCCC(=O)N1CCN(C(=O)c2ccc3c(c2)nc(C)n3C2CCCC2)CC1 returned DAX1 inh-2 inactive, SMARCA2 act inactive, hgDAF-12 ag inactive, ssDAF-12 act inactive and hcDAF12 agonist inactive.
